TMEM16A act: TMEM16A chloride channel activators or potentiators, primary screen, cell-based, HTS | AID 623877, 2012 | HEK293 TMEM16A/YFP-H148Q/I152L, iodide quench fluorescence; stronger effect = lower value | B-score at 10 µM | Anoctamin-1 (Mus musculus), Q8BHY3 | 340,000 tested, 0.3% active;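 active means fluorescence-ratio B-score plate-corrected deviation score at least 3 library SD below zero, with starting fluorescence score within 5 deviations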;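 further: channel opened by trigger with iodide after compound preincubation; score built on the fluorescence ratio of max minus min over baseline; more negative score means more quench and so TMEM16A activation or potentiation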
CRFR2-BP antag: antagonists of CRF-BP/CRF-R2 complex, primary screen, cell-based, HEK293, calcium dye fluorescence, uHTS; CRF-induced calcium fluorescence; inhibition, % at 11.8 µM; 350,000 tested, 0.59% active;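 active means inhibition of the ligand-induced calcium signal above about 50% at the single tested concentration, limit read from the data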
TMEM16A inh: TMEM16A chloride channel inhibitors, primary screen, cell-based, HTS. Anoctamin-1 (Mus musculus), Q8BHY3. HEK293 TMEM16A/YFP iodide influx fluorescence, ionomycin. normalized B-score (activity score, 25-100; higher = stronger inhibition) at 10 µM. 310,000 tested, 1.2% active. AID 588511, 2011;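 active means ratio plate-corrected score three or more library SD toward inhibition, starting fluorescence score within five deviations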;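 further: score derived from kinetic fluorescence span divided by baseline fluorescence per well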
RTF Ca sens act: cardiac RTF calcium sensitivity activators, primary screen, biochemical, IANBD-TnC fluorescence, EC20 calcium; Troponin I, cardiac muscle (Homo sapiens) + Troponin T, cardiac muscle (Homo sapiens) + …; IANBD-labeled TnC RTF fluorescence at EC20 calcium; 0% EC20 calcium, 100% full calcium; activation, % at 7.2 µM; 340,000 tested, 0.24% active; AID 493008, 2010;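 active means activation above the mean over all tested compounds plus 3 SD, cut at about 30% in these data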;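 further: rise in fluorescence read as greater calcium sensitivity of cardiac thin filaments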
CRFBP-R2 agonist: agonists of CRF-BP/CRF-R2 complex, primary screen, cell-based, HEK293, calcium dye fluorescence, uHTS; AID 588473, 2011; calcium dye fluorescence (FLIPR); percent of saturating CRF peptide response; 350,000 tested, 0.46% active; activation, % at 13.2 µM; CRF-binding protein / CRF receptor 2 complex (human);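 active means activation of at least 50%, plus an integration ratio under a set limit after plate pattern correction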
Cardiac RTF inh: cardiac RTF calcium sensitivity inhibitors, primary screen, biochemical, IANBD-TnC fluorescence, EC70 calcium; AID 493244, 2011; inhibition, % at 7.15 µM; Troponin I, cardiac muscle (Homo sapiens) + Troponin T, cardiac muscle (Homo sapiens) + …; 340,000 tested, 0.12% active; IANBD-labeled cardiac RTF, Ca2+ fluorescence;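 active means inhibition above the mean inhibition of all tested compounds plus 3 SD, cut at about 17% in these data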;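 further: assay run at fixed EC70 calcium of 1.6 mM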
TMEM16A reconf: TMEM16A chloride channel inhibitors, confirmation, cell-based, re-confirmation; shares compounds with TMEM16A inh; inhibition, % at 10 µM; 2,300 tested, 39% active; AID 652189, 2013; HEK293 TMEM16A/YFP-H148Q, iodide quench fluorescence; ionomycin added to raise cell calcium;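 active means mean duplicate percent inhibition, scaled so buffer wells are 0 and the reference blocker 100, over three buffer SD above buffer mean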
TMEM16A Ca cntr: calcium mobilization in TMEM16A/YFP HEK293 cells, confirmation, counter-screen for TMEM16A inhibitor project | shares compounds with TMEM16A inh | AID 652231, 2013 | calcium response (% of ionomycin), % at 10 µM | 2,300 tested, 2% active | Fluo4 calcium mobilization;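 active means duplicate-averaged calcium signal over 20% of the ionomycin maximum, relative to buffer baseline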;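 further: each well's signal is peak minus trough fluorescence divided by its pre-addition baseline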
Parental YFP cnt: iodide YFP quench changes in parental YFP-HEK293, counter-screen for TMEM16A inhibitor project, cell-based; shares compounds with TMEM16A inh; ionomycin; YFP ratio F(max-min)/F0 at 10 µM; 2,300 tested, under 10 active; AID 652233, 2013;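 active means yellow fluorescent protein signal ratio exceeding the buffer control mean by over 5 SD of those controls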;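 further: ratio is mean of duplicate wells from kinetic YFP trace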
ClC-1 inh: ClC-1 chloride channel inhibition, selectivity assay for TMEM16A inhibitor project, cell-based, voltage-dependent ClC-1; shares compounds with TMEM16A inh; CHO ClC-1-YFP, iodide influx fluorescence quench; iodide control reads 0, buffer control 100; ratio percent, % at 10 µM; 2,300 tested, under 10 active;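 active means duplicate-mean ratio percent above the mean of iodide-only control wells, which defines zero, plus 5 of their SD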;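 further: higher percent means stronger block of ClC-1 iodide influx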
Target sequence (P35524 whole entry, looked up): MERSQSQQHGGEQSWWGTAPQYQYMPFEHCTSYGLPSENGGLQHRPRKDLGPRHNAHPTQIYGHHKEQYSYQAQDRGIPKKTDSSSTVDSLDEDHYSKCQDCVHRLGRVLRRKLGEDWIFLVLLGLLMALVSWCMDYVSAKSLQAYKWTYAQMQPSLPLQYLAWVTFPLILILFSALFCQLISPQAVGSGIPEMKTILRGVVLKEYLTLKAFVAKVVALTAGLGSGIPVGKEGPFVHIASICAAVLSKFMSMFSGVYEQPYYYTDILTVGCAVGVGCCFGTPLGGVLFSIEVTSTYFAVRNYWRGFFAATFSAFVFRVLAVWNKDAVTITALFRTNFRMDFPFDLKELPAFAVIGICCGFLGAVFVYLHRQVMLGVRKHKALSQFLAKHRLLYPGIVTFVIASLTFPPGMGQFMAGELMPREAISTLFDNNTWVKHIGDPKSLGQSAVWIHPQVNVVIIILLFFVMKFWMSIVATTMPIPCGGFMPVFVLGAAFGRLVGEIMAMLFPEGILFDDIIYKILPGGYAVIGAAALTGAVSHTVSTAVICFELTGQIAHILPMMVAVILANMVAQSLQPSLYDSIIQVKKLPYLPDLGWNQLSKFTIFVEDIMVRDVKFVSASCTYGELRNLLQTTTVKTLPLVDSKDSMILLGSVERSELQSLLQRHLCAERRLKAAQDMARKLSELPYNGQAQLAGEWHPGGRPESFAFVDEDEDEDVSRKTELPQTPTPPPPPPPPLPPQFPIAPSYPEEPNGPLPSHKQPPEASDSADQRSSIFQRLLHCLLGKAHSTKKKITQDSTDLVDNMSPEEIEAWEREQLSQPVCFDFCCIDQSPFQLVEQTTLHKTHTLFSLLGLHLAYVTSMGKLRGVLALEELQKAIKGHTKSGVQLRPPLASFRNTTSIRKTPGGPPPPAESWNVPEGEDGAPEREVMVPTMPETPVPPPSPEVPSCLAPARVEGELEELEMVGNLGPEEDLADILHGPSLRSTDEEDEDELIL
Large screens that a line does not name were inactive (follow-up assays come after a bar, where shown). Only some compounds are listed: those with a hit (about 2.4% of all), similar ones and a draw of the others.

Cc1nn(CCCC(=O)NCc2ccco2)c(=O)c2nn(-c3ccccc3)c(C)c12	none
O=C(NCc1ccco1)c1ccccc1NS(=O)(=O)c1cccs1	none
O=C(COC(=O)CNC(=O)c1ccco1)Nc1ncc(Cl)cc1Cl	none (no result: TMEM16A inh)
Cc1cc(=O)oc2c(C)c(OCC(=O)NCCCN3CCOCC3)ccc12	none
Cc1ccc(Cl)cc1N1CCN(C(=O)C2CCC(=O)N(C3CCCCCC3)C2)CC1 (configuration not stated)	TMEM16A inh 100 | TMEM16A reconf 18% | TMEM16A Ca cntr inactive | Parental YFP cnt inactive | ClC-1 inh inactive
Cc1cc(C)c2c(n1)sc1c(O)cc(=O)[nH]c12	none
Cn1c(SCC(=O)Nc2ccc3nc(SCC(=O)N4CCCC4)sc3c2)nnc1-c1ccc(N)cc1	none (no result: TMEM16A inh)
CC(OC(=O)c1ccc(NC(=O)CC#N)cc1)C(=O)Nc1ccc(Oc2ccccc2)cc1 (configuration not stated)	none (no result: CRFR2-BP antag, CRFBP-R2 agonist)
Cc1cc(Cl)c(S(=O)(=O)N2CCSCC2)cc1OCC(=O)NC1CCCCC1	TMEM16A inh 100 | TMEM16A reconf 28% | TMEM16A Ca cntr inactive | Parental YFP cnt inactive | ClC-1 inh inactive
Cc1ccccc1-c1nc(-c2ccc(NC(=O)c3cccs3)cc2)no1	none | TMEM16A reconf inactive | TMEM16A Ca cntr inactive | Parental YFP cnt inactive | ClC-1 inh inactive
Cc1ccc(-c2noc(CSc3nnnn3C3CCCCC3)n2)cc1	TMEM16A inh 100 | TMEM16A reconf 29.5% | TMEM16A Ca cntr inactive | Parental YFP cnt inactive | ClC-1 inh inactive
CCOc1ccc(CCNC(=O)c2cnc(C)cn2)cc1OCC	none
Cc1cc(Cl)ccc1OCC(=O)NCc1ccncc1	none
CCc1c(C(=O)Nc2nnc(C3CC3)s2)csc1C	TMEM16A inh 100 | TMEM16A reconf inactive | TMEM16A Ca cntr inactive | Parental YFP cnt inactive | ClC-1 inh inactive
C[C@H](CO)N1C[C@H](C)[C@@H](CN(C)S(=O)(=O)c2cccc(C#N)c2)OCc2cn(nn2)CCCC1=O	none (no result: TMEM16A act, TMEM16A inh, RTF Ca sens act, Cardiac RTF inh)
CCCN(CCC)S(=O)(=O)c1ccc2c(c1)CCCN2C(C)=O	none
Cc1nc(C)c(-c2ccc(SCC(=O)Nc3ccccc3)nn2)s1	none
CC(OC(=O)c1ccc(NC(=O)CC#N)cc1)C(=O)Nc1nc(-c2ccccc2)cs1 (configuration not stated)	TMEM16A inh 100 | TMEM16A reconf 22% | TMEM16A Ca cntr inactive | Parental YFP cnt inactive | ClC-1 inh inactive
COc1ccc(OC)c(C(=O)c2coc3ccc(O)cc23)c1	TMEM16A inh 25 | TMEM16A reconf inactive | TMEM16A Ca cntr inactive | Parental YFP cnt inactive | ClC-1 inh inactive
CC1C=CCC2C(=O)N(c3cccc(C(=O)NCc4ccccc4)c3)C(=O)C12 (configuration not stated)	none
CC(C)c1nc(SCC(=O)Nc2nc3c(s2)CCCC3)c2ccccc2n1	TMEM16A inh 25 | TMEM16A reconf inactive | TMEM16A Ca cntr inactive | Parental YFP cnt inactive | ClC-1 inh inactive
CC(C)OC(=O)C1C2C=CC3(CN(Cc4cccs4)C(=O)C13)O2 (configuration not stated)	TMEM16A inh 100 | TMEM16A reconf inactive | TMEM16A Ca cntr inactive | Parental YFP cnt inactive | ClC-1 inh inactive
O=C(NCC1CC1)c1cc(-c2ccccc2)nn1CC1CC(c2cccnc2)=NO1 (configuration not stated)	none
O=C(C=Cc1ccccc1)c1cccs1	none (no result: TMEM16A inh)
O=C(NCc1ccc2c(c1)OCO2)c1ccc2c(c1)OCO2	none
Cn1c(=O)n(CCc2ccccc2)c(=O)c2c1nc1n2CCCN1CCc1ccccc1	none
CCN(CC)C(=O)COc1ccc2oc(C)c(C(=O)OC(C)C)c2c1	none | TMEM16A reconf inactive | TMEM16A Ca cntr inactive | Parental YFP cnt inactive | ClC-1 inh inactive
CC(C)CCOc1ccc(CO[C@@H]2[C@H]3OC(C)(C)O[C@H]3O[C@@H]2C(O)CO)cc1 (some centres not stated)	none
O=C(C1CCC(=O)N(C2CCCC2)C1)N1CCN(c2ccc(Cl)cc2)CC1 (configuration not stated)	none
Cc1ccccc1N(C(=O)c1snc(C(N)=O)c1N)C(C(=O)NC1CCCCC1)c1ccc(O)cc1 (configuration not stated)	none
CCCN(CCC)S(=O)(=O)c1ccc(C(=O)N2CCCc3ccccc32)cc1	TMEM16A inh 100 | TMEM16A reconf inactive | TMEM16A Ca cntr inactive | Parental YFP cnt inactive | ClC-1 inh inactive
CC(Sc1nnc(-c2ccco2)n1C)C(=O)Nc1nccs1 (configuration not stated)	none
O=C(COC(=O)CCNS(=O)(=O)c1cccc(C(F)(F)F)c1)NC(=O)NC1CCCCC1	TMEM16A inh 25 | TMEM16A reconf 24% | TMEM16A Ca cntr inactive | Parental YFP cnt inactive | ClC-1 inh inactive
CCOC(=O)N1CCC(Nc2nc3ccccc3nc2NS(=O)(=O)c2ccc(Cl)cc2)CC1	none | TMEM16A reconf 32% | TMEM16A Ca cntr inactive | Parental YFP cnt inactive | ClC-1 inh inactive

Screens deposited in PubChem by several laboratories.
